{
  "source": "PubChem BioAssay (NCI)",
  "note": "The panel holds about 83,000 compounds, 20% with a hit somewhere; the sample as a whole holds those more often.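 Cells were grown in 96-well plates and exposed to the test compound at a single concentration for 48 hours; results are reported as percent growth, with values below 10 considered active.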 Unmarked numbers belong to inactive results. The source made the active and inactive calls.",
  "data": [
    {"test_system": "A498 renal", "assay": "NCI-60 one-dose screen, 48 h (100 = growth as untreated, 0 = no growth, -100 = all killed)", "conditions": "10 µM unless noted", "values": [
      {"compound": "COc1cc2c3c(c4c5ccccc5[nH]c4c2c(OC)c1OC)C(=O)N(O)C3=O", "growth": "-16.8% (active)"},
      {"compound": "Cc1cc2nc3c4cc(O)ccc4n(CCN(C)C)c3nc2cc1C", "growth": "9.28% (active)"},
      {"compound": "Cc1csc(Nc2nc(-c3ccc(Cl)cc3)nc(C(Cl)(Cl)Cl)n2)n1", "growth": "85.2%"},
      {"compound": "Cc1cc(C)nc(NC(N)=NCCc2ccccc2)n1", "growth": "86.9%"},
      {"compound": "COc1cc(-c2c(C#N)c(-c3cccs3)nc3c2c(-c2ccccc2)nn3-c2ccccc2)ccc1O", "growth": "106%"},
      {"compound": "CN1CCN(c2ccc3nc(-c4[nH]ncc4Nc4ncnc5c4OCCCN5)[nH]c3c2)CC1", "growth": "-95.7% (active)"},
      {"compound": "COC(=O)[C@]12CC[C@@H](C)[C@H](C)[C@@H]1C1=CC[C@@H]3[C@@]4(C)C[C@@H](O)[C@H](O)[C@@](C)(CO)C4=CC[C@@]3(C)[C@]1(C)CC2", "growth": "-94.7% (active)"},
      {"compound": "O=C(NO)c1ccc(Cn2c(=O)n(-c3ccccc3)c(=O)c3ccccc32)cc1", "growth": "-10.7% (active)"},
      {"compound": "COC(=O)[C@]12CC[C@@H](C)[C@H](C)[C@@H]1C1=CC(=O)[C@@H]3[C@@]4(C)C[C@@H](O)[C@H](O)[C@@]5(C)COC(=C45)C[C@@]3(C)[C@]1(C)CC2", "growth": "37.5%"},
      {"compound": "Cn1cc(-c2csc(-c3cn(CCN)c4ccc(F)cc34)n2)c2cccnc21", "growth": "82.4%"},
      {"compound": "CN(C)CCCCC(C(=O)CBr)(c1ccccc1)c1ccccc1", "growth": "40.2%"},
      {"compound": "CC/C=C\\C[C@H]1CC=C2C(=O)C=C[C@@H]2CC=CCCCC(=O)O[C@@H](CCCCC)CC=C2C(=O)C=C[C@@H]2CC=CCCCC(=O)O[C@@H](CCCCC)CC=C2C(=O)C=C[C@@H]2CC=CCCCC(=O)O[C@@H](CCCCC)CC=C2C(=O)C=C[C@@H]2CC=CCCCC(=O)O1", "growth": "73.1% [7.9 µM]"},
      {"compound": "Clc1ccc2c(NCCNc3nc(-c4ccccc4)cc(-c4ccccc4)n3)ccnc2c1", "growth": "93%"},
      {"compound": "Cc1ccc(N(CC(=O)Nc2ccc(S(=O)(=O)N3CCC(N4CCCC4)CC3)cc2)S(=O)(=O)c2ccc(Cl)cc2)cc1", "growth": "65.6%"},
      {"compound": "Oc1ccc(Nc2ccccc2)cc1", "growth": "87.4%"},
      {"compound": "CCCCCCCCNc1cccc2c1C(=O)c1ccccc1C2=O", "growth": "81.1%"},
      {"compound": "Cc1cc(N(CCCNc2ccnc3cc(Cl)ccc23)Cc2ccco2)nc(N2CCN(C)CC2)n1", "growth": "72.2%"},
      {"compound": "C=C1C(=O)O[C@H]2[C@H]1CC/C(Cn1cc(-c3ccc(OC)cc3)nn1)=C\\CC[C@@]1(C)O[C@@H]21", "growth": "31.7%"},
      {"compound": "O=c1[nH]c2c3ccncc3cc(-c3cccc(Cl)c3)c2c2cnccc12", "growth": "50.2%"},
      {"compound": "O=C1CNCCN1", "growth": "98%"},
      {"compound": "COc1ccc(/C=C/C(=O)NCC(C)O)cc1", "note": "(centres undefined)", "growth": "92.7%"},
      {"compound": "O=C1Nc2ccccc2/C1=C/c1cn(CCCn2c3ccccc3c(=O)c3ccccc32)c2ccccc12", "growth": "112%"},
      {"compound": "Cn1cc(-c2csc(-c3c[nH]c4ccc(F)cc34)n2)c2cccnc21", "growth": "27%"},
      {"compound": "Cc1cc(Cl)nc(N(CCCNc2ccnc3cc(Cl)ccc23)Cc2ccco2)n1", "growth": "38.1%"},
      {"compound": "COc1cc(/C=C/c2cc(/C=C/c3ccc(O)c(OC)c3)n(-c3ccc(Cl)cc3)c(=O)n2)ccc1O", "growth": "102%"},
      {"compound": "CC1(c2ccccc2)OC1C(=O)O", "note": "(centres undefined)", "growth": "109%"},
      {"compound": "COc1cc(/C=C2\\C(=O)N(CC(O)COc3cc(O)c4c(=O)cc(-c5ccccc5)oc4c3)c3ccccc32)cc(OC)c1O", "note": "(centres undefined)", "growth": "105%"},
      {"compound": "Oc1cccc2oc(=S)[nH]c12", "growth": "94.8%"},
      {"compound": "COc1ccc2c(c1)c(-c1nc(-c3c[nH]c4ncccc34)cs1)cn2CCN", "growth": "72.2%"},
      {"compound": "C=C(C)[C@@H]1CC[C@]2(C(=O)N3CCCNCC3)CC[C@]3(C)[C@H](CC[C@@H]4[C@@]5(C)CCC(=O)C(C)(C)[C@@H]5CC[C@]43C)[C@@H]12", "growth": "89.5%"},
      {"compound": "Cc1ccc(NC2CC(=O)N(c3c(C)cc(C)cc3C)C2=O)c(C)c1", "note": "(centres undefined)", "growth": "105%"},
      {"compound": "CC1c2ccccc2N(S(=O)(=O)c2ccccc2)C1C", "note": "(centres undefined)", "growth": "104%"},
      {"compound": "Nc1ccc(Cl)cn1", "growth": "96.4%"},
      {"compound": "CCc1nnc(NC(=O)c2ccoc2COc2ccccc2)s1", "growth": "59.2%"},
      {"compound": "Nc1c2c(nc3ccc(Br)cc13)CC(c1ccccc1)CC2=O", "note": "(centres undefined)", "growth": "1.16% (active)"},
      {"compound": "CC(C)(C)n1cc(-c2ccnc(NCCCNS(=O)(=O)c3ccc(Cl)cc3)c2)c(-c2cccc(F)c2)n1", "growth": "108%"},
      {"compound": "COc1cc(/C=N/NC(=S)NNC(=S)NC2CCCCC2)cc(OC)c1OC", "growth": "96.6%"},
      {"compound": "COc1ccc2[nH]c(-c3ccc(Cl)cc3)cc(=O)c2c1", "growth": "93.2%"},
      {"compound": "Cc1cc(N(CCCNc2ccnc3cc(Cl)ccc23)Cc2ccco2)nc(Cl)n1", "growth": "46.1%"}
    ]}
  ]
}
